# Only a selection was taken, and hits are over-represented in it overall.
# HT1080 IDH1KD tx: qHTS for induction of synthetic lethality in tumor cells producing 2HG: qHTS for the HT-1080-IDH1KD cell line. HT-1080 IDH1 knockdown viability, ATP luminescence, 48 h. Potency, µM (highest dose often 46.1 µM), for the others: at the highest dose activity, negative = toxicity, actives largely listed as cytotoxic. hit rate 2% among 360,000;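 note: potency is the fitted concentration of half-maximal effect; 0% = DMSO wells and -100% = cell-free medium wells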
#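 Viability of IDH1-knockdown HT-1080 fibrosarcoma cells was assessed by CellTiter-Glo after 48 h at 37 °C with titrated compound; concentration-effect curves were classified by fit quality and response size.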
# DT40 TDP1 CPT: qHTS for Inhibitors of human tyrosyl-DNA phosphodiesterase 1 (TDP1): qHTS in cells in presence of CPT | hit rate 12% among 420,000 | chicken DT40 Tdp1-/-;hTDP1 cells + 20 nM CPT, ATP luminescence, 48 h | Potency, µM (highest dose often 46.2 µM), for inactives: top-dose activity change, negative = growth inhibition, hits mostly inhibitors; note: potency is the fitted concentration of half-maximal effect; nearly all actives have a fitted effect of over 55% in size
#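 Cell growth measured by CellTiter-Glo luminescence after a minimum 48 h, 37 C compound exposure with 20 nM CPT in Tdp1-knockout DT40 cells stably expressing hTDP1, seeded 400/well; qHTS titration format.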
# IL-1B inflam inh: qHTS for Inhibitors of Inflammasome Signaling: IL-1-beta AlphaLISA Primary Screen; hit rate 4.7% among 360,000; THP-1 LPS/ATP IL-1B secretion, AlphaLISA, 16 h; active compounds read low; activity change, % at 57.5 µM; in the data active = activity change below about -50%; inconclusive = mostly about -30% to -49%
#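 Secreted IL-1B measured by AlphaLISA bead assay after 16 h compound exposure of THP-1 cells; compounds (final up to 57.5 uM) added 1 h before LPS (250 ng/mL) and ATP (1.25 mM) stimulation; lower signal means less secretion.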
# HT1080NT lethal: qHTS for induction of synthetic lethality in tumor cells producing 2HG: qHTS for the HT-1080-NT fibrosarcoma cell line; AID 686970, 2013; HT-1080-NT fibrosarcoma viability, CellTiter-Glo ATP luminescence, 48 h; Potency, µM (highest dose often 46.1 µM), inactives show top-dose activity, negative = less viability, hits mostly cytotoxic; hit rate 1.6% among 360,000;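 note: NT is the 2HG producing partner of a matched IDH1 knockdown line; potency is the fitted concentration of half-maximal effect; 0% = DMSO-treated cells and -100% = media-only wells without cells; nearly all actives have a fitted effect of over 55% in size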
#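 Toxicity toward the 2HG-producing NT line was scored as %Activity, normalised to DMSO and no-cell wells, from CellTiter-Glo luminescence after 48 hours' treatment.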
# DT40 TDP1 no CPT: qHTS for Inhibitors of human tyrosyl-DNA phosphodiesterase 1 (TDP1): qHTS in cells in absence of CPT; DT40 Tdp1-/- hTDP1 cells, no CPT, ATP luminescence, 48 h; Potency, µM (highest dose often 46.2 µM), without a hit: top-dose activity change, negative = growth inhibition, hits mostly inhibitors; hit rate 15% among 420,000; AID 686978, 2013; note: potency is the fitted concentration of half-maximal effect; nearly all actives have a fitted effect of over 55% in size
#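 DT40 Tdp1-/-;hTDP1 cells, no CPT (DMSO vehicle only), 400 cells/well; compounds pin-transferred; ≥48 hr, 37 °C; CellTiter-Glo 30 min RT dark, luminescence read.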
# ALOX12 inh: Primary qHTS assay for inhibitors of human arachidonate 12S-lipoxygenase (ALOX12): Round 2; Polyunsaturated fatty acid lipoxygenase ALOX12 (Homo sapiens), P18054; purified 12hLO, xylenol orange hydroperoxide absorbance; Potency, µM (series often up to 108 µM), for inactives: at the top dose activity change, negative = inhibition, actives largely listed as inhibitors; hit rate 1.1% among 580,000; AID 1671190, 2021; note: potency is the fitted concentration of half-maximal effect
# Target sequence (P18054 whole entry, looked up): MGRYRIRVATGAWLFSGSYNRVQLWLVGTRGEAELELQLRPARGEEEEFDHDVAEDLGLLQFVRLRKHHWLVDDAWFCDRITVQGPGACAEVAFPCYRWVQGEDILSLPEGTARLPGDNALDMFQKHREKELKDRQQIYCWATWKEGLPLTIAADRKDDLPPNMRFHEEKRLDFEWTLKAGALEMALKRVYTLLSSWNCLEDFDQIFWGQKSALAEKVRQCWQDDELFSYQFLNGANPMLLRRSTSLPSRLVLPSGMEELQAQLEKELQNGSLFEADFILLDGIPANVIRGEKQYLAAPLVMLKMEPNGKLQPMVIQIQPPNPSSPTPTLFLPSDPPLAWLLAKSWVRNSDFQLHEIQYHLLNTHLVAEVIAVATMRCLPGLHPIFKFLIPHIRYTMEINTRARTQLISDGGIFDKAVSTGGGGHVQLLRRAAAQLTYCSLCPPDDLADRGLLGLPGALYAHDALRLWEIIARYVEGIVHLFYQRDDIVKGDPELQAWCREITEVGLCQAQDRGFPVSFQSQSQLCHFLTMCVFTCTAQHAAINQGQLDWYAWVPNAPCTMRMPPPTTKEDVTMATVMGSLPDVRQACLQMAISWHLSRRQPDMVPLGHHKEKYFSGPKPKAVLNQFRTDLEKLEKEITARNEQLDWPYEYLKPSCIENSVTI
#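 Purified human 12hLO (150 nM final) in 25 mM Hepes, 0.01% Triton X-100, pH 7.0 was preincubated 15 min at room temperature with compound. Then 40 uM arachidonic acid was added, 30 min. Hydroperoxide was read by Fe-XO absorbance ratio 573/405 nm.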
# Numbers without * were called inactive; i = inactive; u = inconclusive; x = not tested or not shown; [ ] = remark or other dose. Unless noted, calls come from the whole dose curve; as a rule, active = well fitted curve in the direction sought with a large enough effect; inconclusive = small, poorly fitted or top-dose-only effect, or another doubt; inactive = no such curve, though single readings can be large; an effect the other way counts as inactive or inconclusive. Unless noted, % is set by controls: 0 for no effect and ±100 for the full control effect.
SMILES,HT1080 IDH1KD tx,DT40 TDP1 CPT,IL-1B inflam inh,HT1080NT lethal,DT40 TDP1 no CPT,ALOX12 inh
O=C(Nc1ccccn1)c1c(O)c2cccc3c2n(c1=O)CCC3,5.9%,14.6µM*,19.0,2.1%,14.6µM*,i
c1cnn2c(-c3ccc4c(c3)CCO4)cnc2c1,3.9%,10.3µM*,-1.4,0.6%,9.2µM*,-10.9%
CCC(=O)NC(c1ccccc1)c1cccs1 (stereo not drawn),x,x,x,x,x,18.2%
Cc1ccc(-c2nnc(N3CCN(C(=O)CSc4ncn[nH]4)CC3)c3ccccc23)cc1,u,16.4µM*,u,-0.9%,u,0.6%
CCCNC(=O)c1ccc(OC)c(S(=O)(=O)NCC)c1,x,x,x,x,x,13.4%
CCOC(=O)c1ccc(NC(=O)c2sc3nc(N4CCOCC4)c4c(c3c2N)CCCC4)cc1,-0.4%,u,16.9,0.7%,16.4µM*,-8.3%
CCCn1nc(C(=O)NC(c2ccccc2)c2ccccc2)c2ccccc2c1=O,x,x,x,x,x,40.5%
COc1cccc(N2CC(C(=O)NCC(F)F)NC2=O)c1 (stereo not drawn),x,x,x,x,x,38.4%[176 µM]
O=C(COc1ccc(S(=O)(=O)N2CCOCC2)cc1Cl)NC1CC1,11.4%,-6.4%,29.5,13.9%,-21.9%,u
CC(C)c1ccc(/C=C/c2[nH]c(=O)[nH]c(=O)c2[N+](=O)[O-])cc1,u,-25.3%,-82.0*,-1.8%,u,u
Cc1ccc(C(=O)NCCC23CC4CC(CC(C4)C2)C3)cc1,x,x,x,x,x,1.4%
CCCCNCc1ccc(OCc2ccc(Cl)nc2)c(OC)c1,3.2%,10.6%,-11.8,-16.3%,-1.8%,71.7%
COc1cccc(CNC(=O)Cn2cccc2C(=O)c2ccccc2)c1,x,-13.9%,x,x,-11.4%,-26.1%
COc1ccc(-c2cc(OC(=O)c3cccc(Br)c3)c3c(C)oc(C)c3c(=O)c2)cc1,x,x,x,x,x,4.47µM*
CC(C)(C)c1ccc(C2(C(=O)O)CC2)cc1,x,x,x,x,x,35.8%
CN1CCC(=NNc2ncnc3sc4c(c23)CCCC4)CC1,-11.9%,16.4µM*,-7.1,-2.7%,20.6µM*,18.4%
CS(=O)(=O)c1ccc([C@@H](O)[C@@H](CO)NC(=O)C(Cl)Cl)cc1,1.3%,5.8µM*,-0.6,-20.9%,3.66µM*,25.9%
COc1ccccc1/C=C/C(=O)Nc1nc2n(n1)C(c1ccc(F)cc1)C=C(c1ccccc1)N2 (stereo not drawn),x,10.3µM*,x,x,4.61µM*,1.5%
Clc1ccc(CN2CCC(Cc3ccccc3)CC2)cc1,-15.0%,-29.5%,-96.1*,1.4%,u,u
COc1ccc(CCc2nc3nccc(-c4ccsc4)n3n2)cc1OC,x,x,x,x,x,50.0%
Cn1ccc2c(C(=O)NCCc3cnc[nH]3)nc(-c3cnn(Cc4ccccc4)c3)cc21,x,x,x,x,x,82.0%[176 µM]
CC1(c2ccccn2)Nc2ccccc2-c2nc3ccccc3n21 (stereo not drawn),3.4%,18.4µM*,-29.4,0.6%,16.4µM*,-15.6%
Cc1cccc2cc(CN(CCCO)C(=O)Nc3ccc(Cl)cc3)c(=O)[nH]c12,u,u,u,u,20.6µM*,2.4%
Cc1ccc(C)c(N2CCN(c3ccncc3N)CC2)c1,-4.6%,18.4µM*,-3.3,-9.6%,13µM*,76.5%
COc1ccccc1CNC(=O)c1cn(C)c2ccc(S(=O)(=O)N3CCCC3)cc2c1=O,3.7%,u,13.7,-1.9%,u,-22.8%
SMILES,HT1080 IDH1KD tx,DT40 TDP1 CPT,IL-1B inflam inh,HT1080NT lethal,DT40 TDP1 no CPT,ALOX12 inh
Cn1c(=O)c2cc(NC(=O)Cc3cccnc3)ccc2n1-c1ccc2ccccc2c1,18.4µM*,14.6µM*,-8.3,u,14.6µM*,18.0%
CCCCNC(=S)N=Nc1c(O)[nH]c2ccccc12,u,u,-17.4,-3.8%,10.3µM*,4.0%
CS(=O)(=O)N1CCC(OC2CCN(C(=O)Nc3cccc(F)c3)CC2)CC1,x,x,x,x,x,33.9%
C[C@@H]1CC=C[C@H]2[C@H]1C(=O)N(Cc1ccccc1)[C@H]2c1ccc(/C=C/c2ccccc2)cc1F,-25.3%,u,-1.8,u,-55.0%,-17.0%
O=C(O)/C=C/C(=O)NCCc1ccccc1,7.8%,21.2%,17.3,13.5%,22.0%,-2.3%
CC(C)c1ccc2[nH]c(O)c(N=NC(=S)NCCc3ccccc3)c2c1,u,18.4µM*,27.6,u,8.2µM*,-17.9%
CCC[C@@H]1CCCO[C@@](C(=O)NCc2ccc(S(C)(=O)=O)cc2)(C(F)(F)F)C1,-1.0%,29.1µM*,-8.5,3.8%,u,-10.3%
Cc1ncccc1C(=O)N1CCCC(C(=O)c2ccc3c4c(cccc24)CC3)C1 (stereo not drawn),-4.0%,u,-6.4,-21.8%,u,-4.6%
CCC(NC(=O)C1CCOC1)C12CC3CC(CC(C3)C1)C2 (stereo not drawn),x,x,x,x,x,-0.1%
CCCc1nc(C)n2ccn(Cc3cccc(C#N)c3)c(=O)c12,x,x,x,x,x,38.0%
CCOc1cc(C(c2c(C)[nH][nH]c2=O)c2c(C)[nH][nH]c2=O)ccc1OCc1ccc(F)cc1,x,x,x,x,x,-16.8%
COc1cccc(CCNC(=O)c2cc(COc3ccc(C)c(C)c3)on2)c1OC,-1.3%,u,-23.1,2.3%,14.6µM*,-3.3%
O=C(c1cc(C2CC2)nn1-c1ccccc1)N1CCN(S(=O)(=O)c2ccccc2)CC1,-10.7%,u,-14.2,-1.6%,16.4µM*,-24.8%
Cc1ccc([N+](=O)[O-])cc1Nc1nc(N2CCOCC2)nc(N2CCOCC2)n1,1.1%,4.3%,-21.4,16.1%,-22.0%,2.1%
Cc1cccc(NC(=O)NCC2CCN(CCc3ccc(F)cc3)CC2)c1C,x,x,x,x,x,35.5µM*
COc1ccc(C(CNC(=O)c2ccc(S(=O)(=O)N3CCCC3)cc2)N(C)C)cc1OC (stereo not drawn),7.2%,u,39.5,0.4%,1.8%,7.3%

# Compound activity deposited in PubChem BioAssay by National Center for Advancing Translational Sciences (NCATS).
